# Experimental data: paper PMC7862700, “An all-to-all approach to the identification of sequence-specific readers for epigenetic DNA modifications on cytosine”
# Key:
# Test in all cases: DAPPL (digital affinity profiling via proximity ligation, sequencing); 10 mM Tris-HCl pH 7.5, 50 mM NaCl, 1 mM DTT, 4% glycerol, room temperature, 30 min; GST-TFs on glutathione beads, 16-mer random dsDNA library, 0.1% formaldehyde crosslink after washing; high values mean tight binding
# [1] = molecular target: T1, FEV (Homo sapiens, UniProt Q99581 1-238); settings: protein: recombinant; tags: N-terminal GST; dsDNA, one strand shown
# T1 sequence: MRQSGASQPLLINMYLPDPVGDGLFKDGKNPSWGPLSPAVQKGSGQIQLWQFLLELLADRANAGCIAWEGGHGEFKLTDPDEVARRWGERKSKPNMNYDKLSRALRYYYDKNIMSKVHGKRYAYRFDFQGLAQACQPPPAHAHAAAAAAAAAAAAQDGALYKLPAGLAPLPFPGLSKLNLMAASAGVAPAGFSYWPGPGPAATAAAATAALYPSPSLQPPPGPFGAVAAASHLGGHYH
# Outline: (§1)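 Binding signal is each hexamer's read frequency for a factor divided by its frequency in the tag-only sample. The factors were GST-fused human transcription factors from yeast, captured on glutathione beads, DNA-barcoded and pooled with that sample. Pools were incubated with 200 nmole of a random double-stranded 16-mer DNA library in Tris/NaCl/DTT/glycerol buffer at room temperature for 30 min, then washed, crosslinked with 0.1% formaldehyde, proximity-ligated with BsaI/T4 ligase (1 h, 37 °C), PCR-amplified and sequenced on an Illumina NextSeq500.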
# [2] = molecular target: ETV5 (Homo sapiens, UniProt P41161 1-510); settings: protein: recombinant; tags: N-terminal GST; dsDNA, one strand shown
# Outline: as §1
# [3] = molecular target: HSF1 (Homo sapiens, UniProt Q00613 1-529); settings: protein: recombinant; tags: N-terminal GST; chain copies: 3; dsDNA, one strand shown
# Outline: as §1
# [4] = molecular target: T2, SPIC (Homo sapiens, UniProt Q8N5J4 1-248); settings: protein: recombinant; tags: N-terminal GST; dsDNA, one strand shown
# T2 sequence: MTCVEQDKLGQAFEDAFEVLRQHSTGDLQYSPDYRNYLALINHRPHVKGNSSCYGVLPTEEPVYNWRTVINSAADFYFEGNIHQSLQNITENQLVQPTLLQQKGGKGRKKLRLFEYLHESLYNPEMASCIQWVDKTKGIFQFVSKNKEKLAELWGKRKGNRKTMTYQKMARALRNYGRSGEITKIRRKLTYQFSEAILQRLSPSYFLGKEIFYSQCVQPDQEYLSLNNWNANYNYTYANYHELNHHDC
# Outline: as §1
# [5] = molecular target: ELF4 (Homo sapiens, UniProt Q99607 1-663); settings: protein: recombinant; tags: N-terminal GST; dsDNA, one strand shown
# Outline: as §1
# [6] = molecular target: T3, ELK4 (Homo sapiens, UniProt P28324-2 1-405); settings: protein: recombinant; tags: N-terminal GST; dsDNA, one strand shown
# T3 sequence: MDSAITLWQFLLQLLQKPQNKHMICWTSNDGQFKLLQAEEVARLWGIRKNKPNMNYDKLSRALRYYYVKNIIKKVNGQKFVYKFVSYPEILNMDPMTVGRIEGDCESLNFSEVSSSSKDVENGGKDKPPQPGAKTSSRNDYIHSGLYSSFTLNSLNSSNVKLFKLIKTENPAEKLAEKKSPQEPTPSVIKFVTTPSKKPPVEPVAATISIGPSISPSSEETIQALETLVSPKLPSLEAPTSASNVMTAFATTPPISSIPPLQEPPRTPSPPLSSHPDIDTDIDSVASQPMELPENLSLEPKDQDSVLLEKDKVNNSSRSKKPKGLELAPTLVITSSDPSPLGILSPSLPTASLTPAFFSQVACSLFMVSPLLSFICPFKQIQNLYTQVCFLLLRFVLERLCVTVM
# Outline: as §1
# [7] = molecular target: T4, ETV2 (Homo sapiens, UniProt O00321 1-342); settings: protein: recombinant; tags: N-terminal GST; dsDNA, one strand shown
# T4 sequence: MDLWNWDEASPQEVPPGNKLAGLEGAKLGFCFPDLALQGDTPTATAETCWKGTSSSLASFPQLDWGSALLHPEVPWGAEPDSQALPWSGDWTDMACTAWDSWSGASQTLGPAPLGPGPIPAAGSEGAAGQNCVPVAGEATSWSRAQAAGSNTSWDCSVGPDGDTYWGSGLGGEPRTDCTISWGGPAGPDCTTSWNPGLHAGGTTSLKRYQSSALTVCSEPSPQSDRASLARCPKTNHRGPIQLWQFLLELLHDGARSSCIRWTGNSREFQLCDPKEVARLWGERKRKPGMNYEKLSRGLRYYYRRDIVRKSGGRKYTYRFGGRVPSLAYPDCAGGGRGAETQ
# Outline: as §1
# [8] = molecular target: CRX (Homo sapiens, UniProt O43186 1-299); settings: protein: recombinant; tags: N-terminal GST; dsDNA, one strand shown
# Outline: as §1
# [9] = molecular target: ETV1 (Homo sapiens, UniProt P50549 1-477); settings: protein: recombinant; tags: N-terminal GST; dsDNA, one strand shown
# Outline: as §1
# [10] = molecular target: T5, ERF (Homo sapiens, UniProt P50548 1-548); settings: protein: recombinant; tags: N-terminal GST; dsDNA, one strand shown
# T5 sequence: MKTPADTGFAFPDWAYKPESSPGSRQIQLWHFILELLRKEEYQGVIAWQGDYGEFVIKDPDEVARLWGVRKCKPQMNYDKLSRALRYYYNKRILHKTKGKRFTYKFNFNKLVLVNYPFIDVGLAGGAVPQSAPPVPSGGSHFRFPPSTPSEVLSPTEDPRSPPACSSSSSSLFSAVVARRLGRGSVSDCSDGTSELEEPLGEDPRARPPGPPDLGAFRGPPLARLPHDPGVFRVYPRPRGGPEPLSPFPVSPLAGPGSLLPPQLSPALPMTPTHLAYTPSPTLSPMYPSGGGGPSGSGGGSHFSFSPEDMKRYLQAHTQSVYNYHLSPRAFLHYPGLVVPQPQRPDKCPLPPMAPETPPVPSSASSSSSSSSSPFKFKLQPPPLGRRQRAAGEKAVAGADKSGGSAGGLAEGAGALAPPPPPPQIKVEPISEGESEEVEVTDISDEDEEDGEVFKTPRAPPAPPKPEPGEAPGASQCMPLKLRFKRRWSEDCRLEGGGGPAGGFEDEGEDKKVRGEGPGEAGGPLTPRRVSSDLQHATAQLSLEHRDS
# Outline: as §1
# [11] = molecular target: T6, ETV3L (Homo sapiens, UniProt Q6ZN32 1-361); settings: protein: recombinant; tags: N-terminal GST; dsDNA, one strand shown
# T6 sequence: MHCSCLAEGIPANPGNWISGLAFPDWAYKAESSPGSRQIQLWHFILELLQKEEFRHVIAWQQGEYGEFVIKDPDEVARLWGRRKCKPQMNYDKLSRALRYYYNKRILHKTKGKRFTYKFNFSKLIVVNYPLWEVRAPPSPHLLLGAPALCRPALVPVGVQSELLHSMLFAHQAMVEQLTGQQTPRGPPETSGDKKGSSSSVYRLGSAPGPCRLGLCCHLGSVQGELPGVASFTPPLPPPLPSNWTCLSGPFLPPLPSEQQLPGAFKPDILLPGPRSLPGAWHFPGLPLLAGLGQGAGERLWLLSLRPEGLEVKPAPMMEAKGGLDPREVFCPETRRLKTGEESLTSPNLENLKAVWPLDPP
# Outline: as §1
# [12] = molecular target: T7, SPDEF (Homo sapiens, UniProt O95238 1-335); settings: protein: recombinant; tags: N-terminal GST; dsDNA, one strand shown
# T7 sequence: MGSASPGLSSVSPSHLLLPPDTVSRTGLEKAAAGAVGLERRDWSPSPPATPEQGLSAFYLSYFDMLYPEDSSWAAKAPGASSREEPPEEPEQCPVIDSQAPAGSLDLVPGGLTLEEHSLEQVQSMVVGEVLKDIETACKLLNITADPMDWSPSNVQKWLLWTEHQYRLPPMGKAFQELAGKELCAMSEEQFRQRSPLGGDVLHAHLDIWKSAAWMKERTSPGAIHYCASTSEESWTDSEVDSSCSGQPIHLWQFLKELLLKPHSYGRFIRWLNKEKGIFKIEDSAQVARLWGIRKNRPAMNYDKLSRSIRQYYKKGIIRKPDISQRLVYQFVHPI
# Outline: as §1
# [13] = molecular target: T8, ETV7 (Homo sapiens, UniProt Q9Y603 1-341); settings: protein: recombinant; tags: N-terminal GST; dsDNA, one strand shown
# T8 sequence: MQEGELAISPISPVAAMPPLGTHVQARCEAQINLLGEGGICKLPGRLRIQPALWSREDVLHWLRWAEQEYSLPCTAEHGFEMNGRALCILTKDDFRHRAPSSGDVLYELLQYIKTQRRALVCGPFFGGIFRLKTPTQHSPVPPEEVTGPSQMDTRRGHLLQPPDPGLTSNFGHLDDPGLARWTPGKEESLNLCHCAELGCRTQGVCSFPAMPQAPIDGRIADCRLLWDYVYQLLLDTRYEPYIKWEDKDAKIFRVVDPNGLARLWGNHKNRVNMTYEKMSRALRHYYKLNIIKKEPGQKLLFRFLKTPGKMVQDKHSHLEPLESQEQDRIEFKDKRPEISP
# Outline: as §1
# [14] = molecular target: T9, ETV3 (Homo sapiens, UniProt P41162-2 1-143); settings: protein: recombinant; tags: N-terminal GST; dsDNA, one strand shown
# T9 sequence: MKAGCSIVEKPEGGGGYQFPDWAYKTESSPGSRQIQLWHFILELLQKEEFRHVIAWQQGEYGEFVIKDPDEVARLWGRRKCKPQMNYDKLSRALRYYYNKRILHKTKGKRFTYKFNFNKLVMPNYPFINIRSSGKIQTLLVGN
# Outline: as §1
# [15] = molecular target: ETV6 (Homo sapiens, UniProt P41212 1-452); settings: protein: recombinant; tags: N-terminal GST; dsDNA, one strand shown
# Outline: as §1
# [16] = molecular target: T10, ETS2 (Homo sapiens, UniProt P15036 1-469); settings: protein: recombinant; tags: N-terminal GST; dsDNA, one strand shown
# T10 sequence: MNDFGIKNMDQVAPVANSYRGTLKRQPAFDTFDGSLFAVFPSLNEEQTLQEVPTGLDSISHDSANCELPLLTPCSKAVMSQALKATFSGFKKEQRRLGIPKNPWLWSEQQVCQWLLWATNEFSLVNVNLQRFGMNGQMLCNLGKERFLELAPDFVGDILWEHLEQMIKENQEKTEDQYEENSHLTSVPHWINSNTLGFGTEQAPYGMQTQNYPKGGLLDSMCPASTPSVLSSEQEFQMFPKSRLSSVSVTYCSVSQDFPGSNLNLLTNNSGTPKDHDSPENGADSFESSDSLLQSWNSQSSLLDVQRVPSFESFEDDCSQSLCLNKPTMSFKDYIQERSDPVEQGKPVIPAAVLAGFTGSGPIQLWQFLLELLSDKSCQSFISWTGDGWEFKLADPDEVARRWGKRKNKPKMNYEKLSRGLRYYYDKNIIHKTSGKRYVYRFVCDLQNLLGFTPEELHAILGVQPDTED
# Outline: as §1
# [17] = molecular target: T11, ELF5 (Homo sapiens, UniProt Q9UKW6-2 1-255); settings: protein: recombinant; tags: N-terminal GST; dsDNA, one strand shown
# T11 sequence: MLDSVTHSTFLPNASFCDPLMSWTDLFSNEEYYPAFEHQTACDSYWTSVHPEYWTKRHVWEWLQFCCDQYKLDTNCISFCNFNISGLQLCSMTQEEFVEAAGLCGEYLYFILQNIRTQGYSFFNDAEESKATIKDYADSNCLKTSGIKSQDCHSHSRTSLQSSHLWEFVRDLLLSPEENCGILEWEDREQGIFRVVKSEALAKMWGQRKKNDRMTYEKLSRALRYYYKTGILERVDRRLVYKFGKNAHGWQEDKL
# Outline: as §1
# Sequence of ELF4 (Q99607 whole entry): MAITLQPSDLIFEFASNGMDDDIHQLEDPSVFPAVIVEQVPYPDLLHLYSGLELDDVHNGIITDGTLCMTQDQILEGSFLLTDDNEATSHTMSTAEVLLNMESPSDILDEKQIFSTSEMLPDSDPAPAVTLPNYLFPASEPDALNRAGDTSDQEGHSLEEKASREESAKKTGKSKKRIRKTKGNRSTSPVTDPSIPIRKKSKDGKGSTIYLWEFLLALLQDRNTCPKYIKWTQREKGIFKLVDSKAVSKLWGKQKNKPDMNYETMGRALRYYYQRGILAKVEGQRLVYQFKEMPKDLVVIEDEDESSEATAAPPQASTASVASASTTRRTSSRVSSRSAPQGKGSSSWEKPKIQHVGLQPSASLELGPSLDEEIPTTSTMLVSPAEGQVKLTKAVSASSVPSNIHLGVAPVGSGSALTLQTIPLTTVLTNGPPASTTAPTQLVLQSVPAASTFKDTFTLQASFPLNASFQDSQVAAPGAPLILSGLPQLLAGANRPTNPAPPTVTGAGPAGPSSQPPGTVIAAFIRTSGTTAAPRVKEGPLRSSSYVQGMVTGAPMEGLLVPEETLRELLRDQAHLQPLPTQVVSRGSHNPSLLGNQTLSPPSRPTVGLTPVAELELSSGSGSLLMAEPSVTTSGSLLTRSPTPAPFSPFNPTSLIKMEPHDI
# Sequence of CRX (O43186 whole entry): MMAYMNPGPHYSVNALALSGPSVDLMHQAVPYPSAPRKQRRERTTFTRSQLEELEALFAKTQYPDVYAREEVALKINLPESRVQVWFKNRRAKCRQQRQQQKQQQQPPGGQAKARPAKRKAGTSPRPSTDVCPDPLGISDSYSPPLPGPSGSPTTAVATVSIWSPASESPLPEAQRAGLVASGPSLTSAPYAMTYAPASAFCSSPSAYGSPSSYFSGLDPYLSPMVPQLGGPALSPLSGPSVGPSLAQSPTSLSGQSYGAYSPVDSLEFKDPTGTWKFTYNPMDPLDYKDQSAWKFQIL
# Sequence of ETV1 (P50549 whole entry): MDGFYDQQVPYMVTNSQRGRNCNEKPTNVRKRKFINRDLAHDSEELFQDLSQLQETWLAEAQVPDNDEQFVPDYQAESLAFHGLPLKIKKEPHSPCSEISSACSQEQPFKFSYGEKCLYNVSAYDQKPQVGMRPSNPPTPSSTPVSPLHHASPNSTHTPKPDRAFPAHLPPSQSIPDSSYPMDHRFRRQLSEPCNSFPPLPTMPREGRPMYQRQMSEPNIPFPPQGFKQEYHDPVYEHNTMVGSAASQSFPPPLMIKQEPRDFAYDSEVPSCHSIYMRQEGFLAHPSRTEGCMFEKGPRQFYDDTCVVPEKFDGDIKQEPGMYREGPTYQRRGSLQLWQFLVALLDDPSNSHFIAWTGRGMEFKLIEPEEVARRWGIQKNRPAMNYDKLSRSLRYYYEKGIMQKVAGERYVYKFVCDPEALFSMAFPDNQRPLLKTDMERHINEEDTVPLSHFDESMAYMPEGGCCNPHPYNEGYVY
# Sequence of HSF1 (Q00613 whole entry): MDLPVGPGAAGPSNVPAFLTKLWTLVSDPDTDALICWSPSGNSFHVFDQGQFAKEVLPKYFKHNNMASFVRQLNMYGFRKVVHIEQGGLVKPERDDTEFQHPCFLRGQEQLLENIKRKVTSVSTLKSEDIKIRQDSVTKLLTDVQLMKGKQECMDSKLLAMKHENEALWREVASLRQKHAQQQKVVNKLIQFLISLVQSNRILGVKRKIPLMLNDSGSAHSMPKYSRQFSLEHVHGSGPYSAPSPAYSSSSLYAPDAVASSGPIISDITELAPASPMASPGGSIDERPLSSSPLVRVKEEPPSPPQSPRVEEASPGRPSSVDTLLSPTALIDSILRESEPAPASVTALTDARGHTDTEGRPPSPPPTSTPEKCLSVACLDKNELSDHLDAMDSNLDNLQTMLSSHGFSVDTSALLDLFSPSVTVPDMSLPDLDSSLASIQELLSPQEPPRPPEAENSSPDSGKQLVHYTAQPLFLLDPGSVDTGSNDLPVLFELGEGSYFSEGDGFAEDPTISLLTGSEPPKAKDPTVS
# Sequence of ETV6 (P41212 whole entry): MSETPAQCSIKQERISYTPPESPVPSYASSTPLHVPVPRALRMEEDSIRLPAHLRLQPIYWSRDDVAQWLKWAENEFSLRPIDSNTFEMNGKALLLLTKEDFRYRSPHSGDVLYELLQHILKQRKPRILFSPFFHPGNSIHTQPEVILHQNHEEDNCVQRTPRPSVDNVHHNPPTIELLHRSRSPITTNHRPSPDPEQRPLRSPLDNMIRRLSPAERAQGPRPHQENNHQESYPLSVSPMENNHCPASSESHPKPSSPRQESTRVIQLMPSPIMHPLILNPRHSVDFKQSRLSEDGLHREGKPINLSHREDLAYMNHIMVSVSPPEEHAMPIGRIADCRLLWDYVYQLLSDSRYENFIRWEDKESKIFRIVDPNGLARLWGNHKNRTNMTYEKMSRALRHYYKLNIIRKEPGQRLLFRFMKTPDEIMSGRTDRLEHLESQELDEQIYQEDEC
# Sequence of ETV5 (P41161 whole entry): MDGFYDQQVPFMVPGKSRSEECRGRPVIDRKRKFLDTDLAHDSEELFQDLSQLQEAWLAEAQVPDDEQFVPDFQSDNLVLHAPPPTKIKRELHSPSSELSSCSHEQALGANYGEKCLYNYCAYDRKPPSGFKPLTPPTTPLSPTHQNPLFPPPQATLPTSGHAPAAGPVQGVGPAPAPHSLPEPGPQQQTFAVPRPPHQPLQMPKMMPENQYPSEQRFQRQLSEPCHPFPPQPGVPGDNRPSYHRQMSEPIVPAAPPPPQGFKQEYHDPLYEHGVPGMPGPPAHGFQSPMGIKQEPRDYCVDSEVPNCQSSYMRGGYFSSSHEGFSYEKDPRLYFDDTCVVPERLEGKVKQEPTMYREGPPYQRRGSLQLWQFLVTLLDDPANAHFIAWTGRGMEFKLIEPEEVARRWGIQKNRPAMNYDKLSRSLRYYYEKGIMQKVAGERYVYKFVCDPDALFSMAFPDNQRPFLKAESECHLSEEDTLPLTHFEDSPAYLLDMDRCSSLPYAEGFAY
Sequence,binding signal [1],binding signal [2],binding signal [3],binding signal [4],binding signal [5],binding signal [6],binding signal [7],binding signal [8],binding signal [9],binding signal [10],binding signal [11],binding signal [12],binding signal [13],binding signal [14],binding signal [15],binding signal [16],binding signal [17]
TTGGCT,"1.17 fold enrichment (6-mer frequency, TF over GST control)","1.05 fold enrichment (6-mer frequency, TF over GST control)","1.03 fold enrichment (6-mer frequency, TF over GST control)","1.02 fold enrichment (6-mer frequency, TF over GST control)","1.08 fold enrichment (6-mer frequency, TF over GST control)","1.21 fold enrichment (6-mer frequency, TF over GST control)","1.07 fold enrichment (6-mer frequency, TF over GST control)","1.33 fold enrichment (6-mer frequency, TF over GST control)","1.02 fold enrichment (6-mer frequency, TF over GST control)","1.18 fold enrichment (6-mer frequency, TF over GST control)","1.13 fold enrichment (6-mer frequency, TF over GST control)","1.11 fold enrichment (6-mer frequency, TF over GST control)","1.07 fold enrichment (6-mer frequency, TF over GST control)","1.06 fold enrichment (6-mer frequency, TF over GST control)","1.13 fold enrichment (6-mer frequency, TF over GST control)",,
TTACGA,"1.11 fold enrichment (6-mer frequency, TF over GST control)","1.07 fold enrichment (6-mer frequency, TF over GST control)","1.46 fold enrichment (6-mer frequency, TF over GST control)","1.02 fold enrichment (6-mer frequency, TF over GST control)","1.16 fold enrichment (6-mer frequency, TF over GST control)","1.16 fold enrichment (6-mer frequency, TF over GST control)","1.17 fold enrichment (6-mer frequency, TF over GST control)","1.89 fold enrichment (6-mer frequency, TF over GST control)","1.16 fold enrichment (6-mer frequency, TF over GST control)","1.06 fold enrichment (6-mer frequency, TF over GST control)","1.18 fold enrichment (6-mer frequency, TF over GST control)","1.1 fold enrichment (6-mer frequency, TF over GST control)","1.1 fold enrichment (6-mer frequency, TF over GST control)","1.1 fold enrichment (6-mer frequency, TF over GST control)","1.21 fold enrichment (6-mer frequency, TF over GST control)","1.14 fold enrichment (6-mer frequency, TF over GST control)","1.08 fold enrichment (6-mer frequency, TF over GST control)"
